Measured values taken from PubChem BioAssay (NCI).
Compounds without any hit were thinned out: in the full panel of roughly 83,000, 20% have a hit.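 Testing used 96-well plates and a 48-hour single-concentration exposure. Example: -40 means 40% of the starting cells died.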 Unmarked numbers belong to inactive results. The source made the active and inactive calls. Rule for the calls: active = growth percent below 10; inactive = the rest.

Legend:
Test in all cases: NCI-60 one-dose screen, 48 h (100 = growth as untreated, 0 = no growth, -100 = all killed)
NCI-H23 lung = settings: 10 µM unless noted
NCI-H460 lung = settings: 10 µM unless noted
K-562 leukemia = settings: 10 µM unless noted
RXF 393 renal = settings: 10 µM unless noted
SF-295 CNS = settings: 10 µM unless noted
M14 melanoma = settings: 10 µM unless noted
HT29 colon = settings: 10 µM unless noted
U251 CNS = settings: 10 µM unless noted
SK-MEL-5 melanoma = settings: 10 µM unless noted
UO-31 renal = settings: 10 µM unless noted
A498 renal = settings: 10 µM unless noted
HL-60(TB) leukemia = settings: 10 µM unless noted
CCRF-CEM leukemia = settings: 10 µM unless noted
RPMI-8226 leukemia = settings: 10 µM unless noted
HS 578T breast = settings: 10 µM unless noted
T-47D breast = settings: 10 µM unless noted
HCT-116 colon = settings: 10 µM unless noted
HCC-2998 colon = settings: 10 µM unless noted
CAKI-1 renal = settings: 10 µM unless noted
BT-549 breast = settings: 10 µM

c1ccc(-c2ccc3ccccc3[o+]2)cc1
growth (NCI-H23 lung): 84.4%
growth (NCI-H460 lung): 97.2%
growth (K-562 leukemia): 101%
growth (RXF 393 renal): 97.4%
growth (SF-295 CNS): 104%
growth (M14 melanoma): 96.8%
growth (HT29 colon): 89.1%
growth (U251 CNS): 93.4%
growth (SK-MEL-5 melanoma): 88.8%
growth (UO-31 renal): 73.5%
growth (A498 renal): 109%
growth (HL-60(TB) leukemia): 89.7%
growth (CCRF-CEM leukemia): 92.4%
growth (RPMI-8226 leukemia): 86.4%
growth (HS 578T breast): 94.1%
growth (T-47D breast): 75.6%
growth (HCT-116 colon): 95.7%
growth (HCC-2998 colon): 108%

CC1(CF)NC(=O)NC1=O (centres undefined)
growth (NCI-H23 lung): 103%
growth (NCI-H460 lung): 112%
growth (K-562 leukemia): 107%
growth (RXF 393 renal): 121%
growth (SF-295 CNS): 118%
growth (M14 melanoma): 104%
growth (U251 CNS): 115%
growth (SK-MEL-5 melanoma): 114%
growth (CAKI-1 renal): 122%
growth (A498 renal): 105%
growth (CCRF-CEM leukemia): 95.7%
growth (RPMI-8226 leukemia): 108%
growth (HS 578T breast): 108%
growth (BT-549 breast): 104%
growth (HCT-116 colon): 103%
growth (HCC-2998 colon): 102%

CC(CC(C#N)(c1ccccc1)c1ccccc1)N1CCOCC1 (centres undefined)
growth (NCI-H23 lung): 106%
growth (NCI-H460 lung): 112%
growth (K-562 leukemia): 83.5%
growth (RXF 393 renal): 112%
growth (M14 melanoma): 114%
growth (HT29 colon): 106%
growth (U251 CNS): 99.2%
growth (SK-MEL-5 melanoma): 102%
growth (UO-31 renal): 74.6%
growth (CAKI-1 renal): 92.9%
growth (A498 renal): 88.8%
growth (HL-60(TB) leukemia): 86.4%
growth (CCRF-CEM leukemia): 99.5%
growth (RPMI-8226 leukemia): 103%
growth (HS 578T breast): 111%
growth (T-47D breast): 90%
growth (BT-549 breast): 111%
growth (HCT-116 colon): 106%

FC(F)=C(F)c1ccccc1
growth (NCI-H23 lung): 103%
growth (NCI-H460 lung): 109%
growth (K-562 leukemia): 89.2%
growth (RXF 393 renal): 112%
growth (SF-295 CNS): 96.5%
growth (M14 melanoma): 96.7%
growth (HT29 colon): 104%
growth (U251 CNS): 103%
growth (SK-MEL-5 melanoma): 105%
growth (UO-31 renal): 83.7%
growth (CAKI-1 renal): 109%
growth (A498 renal): 100%
growth (HL-60(TB) leukemia): 90.8%
growth (CCRF-CEM leukemia): 80.3%
growth (RPMI-8226 leukemia): 97.5%
growth (T-47D breast): 80.5%
growth (BT-549 breast): 96%
growth (HCT-116 colon): 103%
growth (HCC-2998 colon): 114%

Cc1cc(NC(=O)CCc2ccc(N3C(N)=NC(N)=NC3(C)C)cc2)ccc1S(=O)(=O)F
growth (NCI-H23 lung): 26.2%
growth (NCI-H460 lung): 12.3%
growth (K-562 leukemia): 22.8%
growth (SF-295 CNS): 5.44% (active)
growth (M14 melanoma): 48.2%
growth (HT29 colon): 24.7%
growth (U251 CNS): 24.2%
growth (SK-MEL-5 melanoma): 13.9%
growth (UO-31 renal): 101%
growth (CAKI-1 renal): 34.2%
growth (A498 renal): 59.8%
growth (HL-60(TB) leukemia): 13.3%
growth (CCRF-CEM leukemia): -13% (active)
growth (RPMI-8226 leukemia): -24.6% (active)
growth (HS 578T breast): 74.7%
growth (T-47D breast): 75.1%
growth (HCT-116 colon): 18.3%

COc1cc(/C=C\c2cc(OC)c(OC)c(OC)c2)cc(N/C=C\C(=O)c2ccc(OC(F)(F)F)cc2)c1OC
growth (NCI-H23 lung): 26.2%
growth (NCI-H460 lung): 4.92% (active)
growth (K-562 leukemia): 4.67% (active)
growth (SF-295 CNS): 9.29% (active)
growth (M14 melanoma): -4.87% (active)
growth (HT29 colon): -36.6% (active)
growth (U251 CNS): 14.8%
growth (SK-MEL-5 melanoma): 27.6%
growth (UO-31 renal): 32.9%
growth (CAKI-1 renal): 45.5%
growth (A498 renal): -1.24% (active)
growth (HL-60(TB) leukemia): 11%
growth (CCRF-CEM leukemia): 8.99% (active)
growth (RPMI-8226 leukemia): 11.8%
growth (HS 578T breast): 29.4%
growth (T-47D breast): 37.9%
growth (BT-549 breast): 44.8%
growth (HCT-116 colon): 8.14% (active)

COc1cc(C2CC(=O)Nc3nc(N)[se]c32)cc(OC)c1OC (centres undefined)
growth (NCI-H23 lung): 102%
growth (NCI-H460 lung): 25.1%
growth (K-562 leukemia): 83.9%
growth (RXF 393 renal): 116%
growth (SF-295 CNS): 7.05% (active)
growth (M14 melanoma): 115%
growth (HT29 colon): 89.5%
growth (U251 CNS): 29.8%
growth (SK-MEL-5 melanoma): 99%
growth (UO-31 renal): 99.9%
growth (CAKI-1 renal): 113%
growth (A498 renal): 82.8%
growth (HL-60(TB) leukemia): 89.1%
growth (CCRF-CEM leukemia): 96%
growth (RPMI-8226 leukemia): 101%
growth (HS 578T breast): 81.9%
growth (T-47D breast): 74.5%
growth (BT-549 breast): 130%
growth (HCT-116 colon): 74.9%
growth (HCC-2998 colon): 107%

O=C(c1cccs1)C1NO[N+]([O-])=C1c1cccs1 (centres undefined)
growth (NCI-H23 lung): 4.55% (active)
growth (NCI-H460 lung): 82.3%
growth (K-562 leukemia): 37.4%
growth (RXF 393 renal): -25.1% (active)
growth (SF-295 CNS): 107%
growth (M14 melanoma): -40.2% (active)
growth (U251 CNS): 64%
growth (SK-MEL-5 melanoma): 112%
growth (UO-31 renal): -83.3% (active)
growth (CAKI-1 renal): -62.9% (active)
growth (A498 renal): 113%
growth (HL-60(TB) leukemia): 9.45% (active)
growth (CCRF-CEM leukemia): -40.3% (active)
growth (RPMI-8226 leukemia): 14.1%
growth (HS 578T breast): 83%
growth (T-47D breast): 26.3%
growth (BT-549 breast): 88.7%
growth (HCC-2998 colon): 96.5%
